Among the data in PubChem BioAssay AID1903 (Southern Research Specialized Biocontainment Screening …, 2009) are inhibition values, retold here.

Structures are written as SMILES. Hit rate of the full screen: of about 310,000 compounds, about 1,200 (0.39%) were called active. No rule for the calls is given here. These entries were drawn from the full list. Potency and affinity values are given separately.

Large T antigen (Simian virus 40), sequence (P03070 whole entry, looked up): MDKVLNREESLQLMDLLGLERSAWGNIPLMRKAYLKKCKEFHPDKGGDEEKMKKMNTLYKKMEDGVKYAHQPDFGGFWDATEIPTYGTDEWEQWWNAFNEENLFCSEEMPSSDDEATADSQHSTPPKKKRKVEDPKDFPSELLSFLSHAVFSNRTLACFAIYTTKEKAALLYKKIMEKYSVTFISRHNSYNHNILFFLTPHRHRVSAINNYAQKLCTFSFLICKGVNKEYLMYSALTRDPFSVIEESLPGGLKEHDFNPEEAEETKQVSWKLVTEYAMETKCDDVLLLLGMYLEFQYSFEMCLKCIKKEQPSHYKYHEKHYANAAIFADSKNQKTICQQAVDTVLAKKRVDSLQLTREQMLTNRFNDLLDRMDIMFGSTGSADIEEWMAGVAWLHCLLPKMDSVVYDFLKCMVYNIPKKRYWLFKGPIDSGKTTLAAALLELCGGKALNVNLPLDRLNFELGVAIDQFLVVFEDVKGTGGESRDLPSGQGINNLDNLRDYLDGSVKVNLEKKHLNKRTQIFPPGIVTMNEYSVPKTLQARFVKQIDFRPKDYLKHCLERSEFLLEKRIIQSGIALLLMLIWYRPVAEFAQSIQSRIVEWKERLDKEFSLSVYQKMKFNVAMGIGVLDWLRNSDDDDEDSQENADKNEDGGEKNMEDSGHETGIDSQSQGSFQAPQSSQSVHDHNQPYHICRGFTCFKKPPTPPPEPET

This experiment concerns the target Large T antigen (Simian virus 40) (UniProt P03070). Put plainly: SV40 large T antigen inhibitors, biochemical (AID 1903). The following applies: SV40 large T antigen ATPase/helicase inhibition assay; at 20 µM; hits give high values.
On to `CC(=O)N1CCN(c2cc(N3CCc4ccccc4C3)c(F)cc2[N+](=O)[O-])CC1`, for which the inhibition is 29.4% (inactive).
In the case of `COc1ccc(C(=O)O)cc1N1C(=O)Nc2ccccc2N1O`, the inhibition was 13.6% (inactive).
The figure for `O=C(NCc1cccs1)C1CC(O)CN1C(=O)Nc1ccccc1` (configuration not stated) is 3.53% (inactive); for `Nc1ccc(-c2nc3ccccc3[nH]2)cc1` it is 6.85% (inactive); for `Nc1ccccc1Nc1nc2ccccc2[nH]1` it is 26.5% (inactive).
Turning to `COc1ccc(CCNC(=O)c2cn(C)c3ccc(S(=O)(=O)N4CCOCC4)cc3c2=O)cc1OC`, the inhibition was 5.2% (inactive).
With `C=CCNS(=O)(=O)c1ccc(OC)c(C)c1` the figure was 1.44% (inactive).
With `CCN1C(=O)/C(=C/c2ccc(C)s2)NC1=S` the figure was 11.9% (inactive); with `O=c1oc(/C=C/c2ccc([N+](=O)[O-])s2)nc2ccccc12`, 6.31% (inactive).
The figure for `CCCN1C(=O)/C(=C/c2ccc(C)s2)NC1=S` is 8.4% (inactive); for `O=C(N/N=C/c1ccc([N+](=O)[O-])s1)C(O)c1ccccc1` (configuration not stated) it is 4.11% (inactive); for `O=C(/C=C/c1ccc([N+](=O)[O-])s1)N1CCN(c2ccccc2)CC1` it is 16% (inactive).
As to `CN(C(=O)/C=C/c1ccc([N+](=O)[O-])s1)c1ccccc1`, the inhibition is -0.18% (inactive).
The figure for `CCCCc1c(C(=O)O)cc(OC)cc1C(=O)O` is 12.1% (inactive); for `O=C(CSc1nc(O)cc(=O)n1-c1ccc(Cl)c(Cl)c1)Nc1ccc(Cl)cc1Cl` it is 28.9% (inactive).
The figure for `Cn1nccc1C(=O)N1CCC(Cc2ccccc2)CC1` is 11.7% (inactive); for `COC(=O)CC1C(=O)NCCN1C(=O)Nc1ccc(Cl)c(Cl)c1` (configuration not stated) it is 4.47% (inactive); for `CCC(C)NC(=O)CCc1c(C)nc2c(c(C)nn2-c2ccccc2)c1C` (configuration not stated) it is 6.67% (inactive).
As to `CC(=O)c1c(C)oc2ccc(N(C(C)=O)S(=O)(=O)c3cccc4cccnc34)cc12`, the inhibition is 10.6% (inactive).
Regarding `FC(F)(F)c1ccc(Cl)c(NC2=NCCCCC2)c1`, the inhibition is 7.53% (inactive).
The figure for `CC(C)OC(=O)C(C(=O)C(F)(F)F)c1cc(NS(=O)(=O)c2ccc3ccccc3c2)c2ccccc2c1O` (configuration not stated) is 15.1% (inactive).
With `COc1ccc(/C=N/n2nnnc2N)cc1OC` the figure was 11.7% (inactive).
The figure for `CCOc1ccc(/C=N/n2nnnc2N)cc1OCC` is 5.4% (inactive); for `COc1cc(/C=N/n2nnnc2N)ccc1OC(C)=O` it is 12.9% (inactive); for `CCOc1cc(/C=N\n2nnnc2N)ccc1O` it is 33.9% (inactive).
As for `O=C(NCc1ccccn1)c1ccc(Cl)c(S(=O)(=O)N2CCCCC2)c1`, the inhibition was 6.41% (inactive).
Take `COc1ccc(CNC(=O)C2CCN(S(=O)(=O)N3CCCCC3)CC2)cc1`: the inhibition was 7.96% (inactive).
